Assay outcomes: PubChem, National Center for Advancing Translational Sciences (NCATS)
Shown are actives, neighbours in structure and some others; about 3.5% of the full set was active somewhere.
Giardia FBPA inh – qHTS Assay for Inhibitors of Fructose-1,6-bisphosphate Aldolase from Giardia Lamblia; A8B2U2; purified Giardia FBPA; Potency, µM (titrated, usually from 59.6 µM), without a hit: at the highest dose activity, negative = inhibition, actives largely listed as inhibitors; 0.71% of 290,000 active; further: on the % scale 0 is the no-effect control and ±100 the full control effect; nearly all actives have a fitted effect of over 55% in size
Target sequence (A8B2U2 whole entry, looked up): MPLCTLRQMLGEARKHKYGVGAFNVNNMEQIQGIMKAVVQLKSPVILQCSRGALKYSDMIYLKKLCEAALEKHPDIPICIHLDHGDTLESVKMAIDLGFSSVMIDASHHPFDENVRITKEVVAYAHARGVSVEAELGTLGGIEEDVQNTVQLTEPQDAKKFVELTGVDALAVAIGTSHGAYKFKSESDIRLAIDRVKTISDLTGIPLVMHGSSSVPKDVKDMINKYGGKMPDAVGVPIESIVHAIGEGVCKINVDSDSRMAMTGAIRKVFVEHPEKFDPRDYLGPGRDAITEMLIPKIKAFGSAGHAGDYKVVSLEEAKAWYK
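40 nM FBPA preincubated 10 min at RT with compound (up to 57.5 uM final), then substrate plus GAPDH/TPI/NAD/arsenate coupling and diaphorase/resazurin added. Fluorescence read after 20 min at RT, 525/598 nm.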
RE007 growth inh – qHTS Assay for Inhibitors of the HIV-1 protein Vpr. S. pombe RE007 Vpr strain, BacTiter-Glo ATP luminescence, 24 h. 0.21% of 360,000 active. Potency, µM (doses to about 92.2 µM), inactives show at the highest dose activity change, negative = less growth, most hits filed as inhibitors; active means well fitted falling curve with a large enough effect; inconclusive means small, poorly fitted or top-dose-only effect; inactive means no such curve, though single readings can be large or run the other way; further: on the % scale 0 is the no-effect control and ±100 the full control effect; nearly all actives have a fitted effect of over 50% in size
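Fission yeast strain RE007, carrying one chromosomally integrated HIV-1 vpr copy, was seeded at OD 0.01 in PMG+AL medium with 23 nL pinned compound. After 24 h at 30 °C and 99% humidity, viability was read by BacTiter-Glo luminescence.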
Sm TGR inh – qHTS Assay for the Inhibitors of Schistosoma Mansoni Peroxiredoxins; Schistosoma mansoni thioredoxin glutathione reductase (TGR), Q962Y6; purified TGR, DTNB reduction, TNB absorbance 405 nm; Potency, µM (series often up to 114 µM), for the others: top-dose activity change, negative = inhibition, usual class: inhibitors; 3% of 360,000 active; further: on the % scale 0 is the no-effect control and ±100 the full control effect; nearly all actives have a fitted effect of over 60% in size
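TGR 20 nM + NADPH 100 uM (dispensed conc.), cpd preinc 15 min RT; start with NADPH (500 uM addition) then DTNB (15 mM addition). Kinetic TNB absorbance, 405 nm filter. Four-parameter Hill fit across titration.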
NS1 inh – qHTS Assay for Inhibitors of Influenza NS1 Protein Function; 0.4% of 270,000 active; Potency, µM (doses to about 46.1 µM), for inactives: at the top dose activity, positive = more growth; calls by dose curve; further: actives are rising curves; nearly all actives have a fitted effect of over 50% in size
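In this qHTS, NS1 from influenza A is expressed in budding yeast, where it slows growth. Cells are switched from glucose to 2% galactose medium (pH 6.0, -URA), treated with compound, and growth recovery is read at OD600.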
TbPYK inhibitor – qHTS of Trypanosoma Brucei Inhibitors; pyruvate kinase (Trypanosoma brucei), Q57TT1; TbPYK enzyme, Kinase-Glo Plus ATP luminescence, 45 min; Potency, µM (doses to about 76.8 µM), for the others: at the top dose activity, negative = inhibition, actives largely listed as inhibitors; 0.12% of 410,000 active; AID 624173, 2012; further: on the % scale 0 is the no-effect control and ±100 the full control effect; nearly all actives have a fitted effect of over 50% in size
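Glycolytic pyruvate kinase of T. brucei was incubated with substrate, test compound and 130 uM ADP for 45 minutes at room temperature. Luminescent Kinase-Glo Plus signal was measured after 10 minutes.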
LmPK inh – qHTS Assay for Inhibitors of Leishmania Mexicana Pyruvate Kinase (LmPK); purified LmPK, Kinase-Glo ATP luminescence, 1 h; Potency, µM (top dose mostly 57.5 µM), without a hit: top-dose activity change, negative = inhibition, actives largely listed as inhibitors; 0.37% of 290,000 active; AID 1721, 2009; further: on the % scale 0 is the no-effect control and ±100 the full control effect
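0.1 nM LmPK, 0.5 mM PEP, 0.1 mM ADP; 50 mM imidazole pH 7.2, 7 mM MgCl2, 50 mM KCl; 1 h RT. Kinase-Glo luminescence readout, normalized to no-enzyme (full inhibition) and uninhibited wells.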
Active calls of the source: *; ? = inconclusive; / = not tested or not shown; [ ] = remark or other dose. Unless noted, the call rests on the fitted dose curve; in most records, active means well fitted curve in the direction sought with a large enough effect; inconclusive means small, poorly fitted or top-dose-only effect, or another doubt; inactive means no such curve, though single readings can be large; an effect the other way counts as inactive or inconclusive. Potency means the concentration at half of the fitted maximal effect.

SMILES	Giardia FBPA inh	RE007 growth inh	Sm TGR inh	NS1 inh	TbPYK inhibitor	LmPK inh
O=C1NC(=O)N(c2ccccc2F)C(=O)/C1=C/c1ccc(Oc2ccc([N+](=O)[O-])cn2)cc1	-12%	30%	20µM*	/	?	2%
COc1ccccc1NC(=O)C1=C(C)Nc2nnnn2C1c1cc(Br)c(O)c(OC)c1 (stereo not drawn)	/	/	-17%	/	-14%	/
CN1CCN(S(=O)(=O)c2ccc(Sc3nnnn3-c3ccccc3)c([N+](=O)[O-])c2)CC1	-10%	-10%	7.1µM*	8%	-3%	2%
COc1cc(C(=O)Nc2ccncc2)cc(OC)c1OC	2%	-3%	-8%	0%	0%	4%
O=C(CC1Sc2ncnn2C1=O)Nc1ccc(Cl)cc1 (stereo not drawn)	?	-10%	5.6µM*	/	-4%	4%
CC(=O)N(CN1C(=O)c2ccccc2C1=O)c1cccc(C)c1	0%	2%	6%	2%	2%	3%
COC(=O)c1cc2occc2n1CC(=O)Nc1ccc(N(C)C)cc1	/	/	-1%	/	-11%	/
NC(=O)CSc1nc2ccc(NC(=O)COc3ccccc3Cl)cc2s1	/	/	1%	/	-6%	/
COCCNC(=O)c1ccc(CS(=O)(=O)c2c(Cl)cccc2Cl)o1	3%	5%	50µM*	0%	-15%	-6%
CCOC(=O)c1ccc(N2C(=O)CC(Sc3ncccn3)C2=O)cc1 (stereo not drawn)	-29%	-5%	40µM*	-5%	-4%	1%
COc1cc(C2C(C(=O)OCC(C)C)=C(C)N=C3SCCC(=O)N32)ccc1OCc1ccccc1 (stereo not drawn)	/	/	0%	/	1%	/
Brc1ccc2c(c1)C(c1ccc(N3CCOCC3)cc1)=NNC(c1cccs1)=N2	0%	-7%	2%	21%	-10%	1%
COc1ccc(OC)c(C2C(C(=O)Nc3ccccc3OC)=C(C)Nc3c(C(=O)Nc4ccc(F)cc4)cnn32)c1 (stereo not drawn)	/	/	16%	/	1%	/
COc1ccc(OC)c([N+](=O)[O-])c1C(N)=O	?	-6%	79µM*	5%	-5%	2%
O=C(CN1CCCCCCC1)N/N=C/c1ccc([N+](=O)[O-])o1	?	-6%	14µM*	6%	-1%	-2%
Cc1ccc(-n2c(=O)c3c(C)c(C(=O)N(C)C)sc3n(CC(=O)N(C)c3ccccc3)c2=O)cc1C	/	/	2%	/	-3%	/
COc1ccc(-c2csc(N(Cc3ccco3)C(=O)c3cccs3)n2)cc1	-4%	37%	13µM*	-3%	0%	0%
CCn1c(SCC#N)nc2c(c1=O)C1(CCCC1)Cc1ccccc1-2	7%	4%	-27%	-49%	5%	4%
COc1ccccc1C1C(C#N)=C(N)Oc2cc(C)n(Cc3ccccn3)c(=O)c21 (stereo not drawn)	?	-5%	35µM*	10%	-9%	11%
C=CCn1c(SCC(=O)Nc2sccc2C(N)=O)nc2sc(C)c(C)c2c1=O	-16%	-4%	40µM*	-19%	0%	0%
CC(C)OCCCNC(=O)Cc1ccc(NC(=O)N2CCCCc3ccccc32)cc1	/	/	-4%	/	-2%	/
Cc1ccc(C(=O)c2c3ccc(C(F)(F)F)cc3[n+]([O-])n2CCCN)cc1	/	7%	-25%	/	3%	/
O=C(O)c1ccc(N[C@H](c2ccccc2)c2ccc3cccnc3c2O)cc1	/	/	/	-4%	/	/
Cc1[nH]c2ccccc2c1C(=O)CN1CCN(C2CCCCC2)CC1	-1%	/	40µM*	-4%	/	3%
O=C1C2C3C=CC(C4CC34)C2C(=O)N1Cc1ccccc1 (stereo not drawn)	9%	-6%	32%	6%	-5%	4%
Cc1cc(/C=C2\SC(=O)N(CC(=O)Nc3ccccc3F)C2=O)c(C)n1C	-4%	10%	25µM*	/	-4%	-4%
